This is an account of results in PubChem BioAssay AID651813 (National Center for Advancing Translational Sciences (NCATS), 2012).

Hit rate of the full screen: of about 2,100 compounds, about 1,100 (52%) were called active. Not shown: some 27% with an inconclusive outcome. So high a share suggests a set chosen from earlier hits. Some of the results follow. Unmarked numbers belong to inactive results. Calls come from the whole dose curve; as a rule, active = well fitted inhibition curve with a large enough effect; inconclusive = small, poorly fitted or top-dose-only effect; inactive = no such curve, though single readings can be large or run the other way.
Potency is the fitted concentration of half-maximal effect.

DNA dC->dU-editing enzyme APOBEC-3G (Homo sapiens), sequence (Q9HC16 whole entry, looked up): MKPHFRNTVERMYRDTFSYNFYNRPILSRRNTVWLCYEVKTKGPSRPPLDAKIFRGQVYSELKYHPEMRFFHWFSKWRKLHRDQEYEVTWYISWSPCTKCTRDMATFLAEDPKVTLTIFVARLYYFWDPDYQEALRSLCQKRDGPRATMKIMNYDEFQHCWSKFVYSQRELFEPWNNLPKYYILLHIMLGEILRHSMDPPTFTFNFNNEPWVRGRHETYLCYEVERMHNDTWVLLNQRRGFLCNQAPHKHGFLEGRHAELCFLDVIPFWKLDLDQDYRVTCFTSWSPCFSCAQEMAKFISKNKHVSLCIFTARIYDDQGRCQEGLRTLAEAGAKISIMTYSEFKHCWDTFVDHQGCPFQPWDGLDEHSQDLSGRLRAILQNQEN

This assay has as its target DNA dC->dU-editing enzyme APOBEC-3G (Homo sapiens) (UniProt Q9HC16). As to the kind of experiment: qHTS for inhibitors of Vif-A3G interactions: Cherry picks counterscreen.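 For max response: max response given as percent of control signal.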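 Note: hits raise yellow fluorescence by blocking Vif-driven A3G-eYFP degradation; nearly all actives have a fitted effect of over 70% in size.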 To be noted: HeLa A3G-eYFP + Vif (tagged APOBEC3G with the HIV-1 protein that degrades it), eYFP fluorescence, 24 h. An excerpt: The recent discovery and characterization of host restriction factors, which provide a potent defense to invading retroviruses, has provided new targets for antiviral drug development. APOBEC3G (A3G) and APOBEC3F (A3F) are potent cytidine deaminases that block HIV-1 replication; HIV-1 expresses the Vif protein, which counteracts A3G and A3F by binding to them and inducing their proteasomal degradation. The Vif-A3G and Vif-A3F interactions provide two potential targets for development of small molecules which can interfere with the ability of Vif to degrade A3G or A3F. […] To identify inhibitors that can interfere with Vif mediated degradation of A3G and A3F, we have developed Hela cell lines that stably express A3G or A3F tagged with eYFP at the C-terminal end (A3G-eYFP or A3F-eYFP, respectively) and Vif. In the absence of an inhibitor, Vif induces degradation of A3G-eYFP and A3F-eYFP, and the cells are not fluorescent. In the presence of an inhibitor, it is expected that Vif will be unable to degrade A3G-eYFP and/or A3F-eYFP, resulting in an increase in yellow fluorescence. In this counterscreen assay, Vif A3G was screened against the cherry picks ordered from the MLSMR. NIH Chemical Genomics Center [NCGC] NIH Molecular Libraries Probe Centers Network [MLPCN] MLPCN Grant: MH093245 Assay Submitter (PI): Vinay Pathak, National Cancer Institute
A3G-Vif cells were harvested from T225 flask and resuspended in phenol free OPTI-MEM medium with 5% FBS. Then 5 uL of 140,000 cells/mL resuspended cells was dispensed into each well of low base Aurora COC 1,536-well plates (black walled, clear bottom) using a Multidrop Combi dispenser. After overnight culture at 37 deg C with 5% CO2, a total of 23 nL of compounds at 5 selected concentrations from the NPC or positive control (2 mM stock of MG132) in DMSO was transferred to each well of the assay plate using a pintool (Kalypsys, San Diego, CA), and the plates were further incubated at 37 deg C with 5% CO2 for 24 hours. After that, the plates were measured on Acumen Explorer (TTP Lab Tech). The fluorescence was detected by 488 nm/Ex and […].
In the case of `CCN(CC)c1ccc(C=NNc2ccc([N+](=O)[O-])cn2)cc1`, the Potency was 1.3 µM (active). As for `COc1cc(NC(=O)C2=C(N3CCOCC3)/C(=C\c3ccc(N(C)C)cc3)CCC2)cc(OC)c1OC`, the Potency was 3.53 µM (active). In the case of `Cc1ccc(N=C2NC(=O)/C(=C/c3cn(C)c4ccccc34)S2)cc1C`, the Potency is 17.7 µM (active).

For the compound `Cn1ccnc1Sc1nc2ccccc2nc1NS(=O)(=O)c1ccccc1`, the max response is -7.62%. With `N#C/C(=C/c1ccc(N2CCOCC2)o1)c1ccc(Cl)cc1`, the Potency is 2.31 µM (active). `C=CCN1C(=O)c2ccc(C(=O)N(CC(C)C)c3c(N)n(CCCC)c(=O)[nH]c3=O)cc2C1=O`: the max response was 1.27%. Turning to `COc1ccc(C(=O)NC2CCCc3ccccc32)cc1[N+](=O)[O-]` (stereo unspecified), the Potency was 7.04 µM (active).

Turning to `Cc1ccc2ccc3c(c2n1)NS(=O)(=O)c1ccc(C(F)(F)F)cc1-3`, the Potency was 11.6 µM (active).

As to `c1ccc(-c2nccc(-c3ccc4c(c3)OCO4)n2)cc1`, the Potency was 4.98 µM (active). For the compound `CC1(C(=O)NCc2ccc(F)c(F)c2)Cc2c(-c3cccc(C(N)=O)c3)ccnc2O1` (stereo unspecified), the Potency was 17.7 µM (active). As to `Cc1cc(N/N=C/c2ccc(O)cc2O)nc(-n2nc(C)cc2C)n1`, the max response is 2.12%.

With `O=C(OCCC12CC3CC(CC(C3)C1)C2)c1ccc(NCc2cc(O)ccc2O)cc1`, the max response is 25.7%. Consider `CCc1ccc2nc(SCC(=O)N3CC(=O)Nc4ccccc43)c(C#N)cc2c1`, for which the Potency is 12.5 µM (active). Consider `COc1ccc(/C=C2\CN(Cc3ccccc3)C/C(=C\c3ccc(OC)c(O)c3)C2=O)cc1O`, for which the Potency is 6.27 µM (active).

In the case of `Cc1ccnc(N/C=C(\C#N)c2nc(-c3cccc(Br)c3)cs2)c1`, the Potency was 11.2 µM (active).

With `CCOC(=O)c1cnc(-n2nc(C)cc2C)nc1NNc1cc(C)nc(-c2ccccc2)n1`, the max response is 14.5%.

In the case of `COc1ccc(N/C=C\C(=O)c2ccc(Br)cc2)cc1OC`, the Potency was 18.4 µM (active).

As for `Cc1nnc(N2C(=O)c3cccc4c([N+](=O)[O-])ccc(c34)C2=O)s1`, the Potency was 20.6 µM (active).

For `Cc1cc(/C=N/NC(=O)c2cc3ccccc3o2)c(C)n1C`, the max response was -4.16%.

On to `CC(=O)c1c(C)oc2c1cc(NS(=O)(=O)c1ccc(Br)cc1)c1ccccc12`, for which the Potency was 1.64 µM (active). Consider `CCOc1ccc(/C=N/NC(=O)c2cc3c(OC)cccc3[nH]2)cc1`, for which the max response was 2.03%. With `S=C(Nc1ccccc1)N1CCn2c1nc1ccccc12`, the max response is -19.9%. Take `O=c1oc2c3c4c(cc2c(C(F)(F)F)c1CCN1CCOCC1)CCCN4CCC3`: the Potency is 2.31 µM (active). As for `CCOc1ccc(N(C)c2ccc(/C=C3/SC(=S)NC3=O)cc2)cc1`, the Potency was 15.8 µM (active).

As for `Cc1ccc(-c2ccc(/C=N/NC(N)=S)o2)cc1`, the max response is -14.5%.

Turning to `COc1ccc(N2CC(C(=O)N/N=C/c3ccc(C)cc3)CC2=O)cc1` (stereo unspecified), the Potency was 7.04 µM (active). Regarding `Cc1ccc(Cn2nnc3c(=O)n(CC(=O)NCc4ccccc4)cnc32)cc1`, the Potency is 8.86 µM (active). Turning to `O=[N+]([O-])c1ccccc1C=NNC(=S)NN=Cc1ccccc1[N+](=O)[O-]`, the Potency is 8.86 µM (active). With `COc1ccc(/C=c2\s/c(=C/C(=O)c3ccc(C)cc3)[nH]c2=O)c(OC)c1`, the Potency is 20.6 µM (active).

With `CCOC1=C/C(=C/c2c(N)n3nc(-c4ccccc4)sc3nc2=O)C=CC1=O`, the max response is 19.6%. As for `COc1cccc(/C=N/NC(=O)c2[nH]nc3c2CCc2ccccc2-3)c1`, the Potency is 5.59 µM (active). On to `Cc1cccc(-n2c(N)c(-c3nc4ccccc4n3C)c3nc4ccccc4nc32)c1`, for which the max response was -1.87%. As to `CCCNc1c(F)c(F)c2c(C)c3ccccc3nc2c1F`, the Potency is 12.5 µM (active). In the case of `CCCn1c(C2CCCN2c2nc(-c3cccc(Br)c3)cs2)nc2ccccc21` (stereo unspecified), the max response is -7.22%. In the case of `COc1ccc2nc(NC(=S)NC(=O)c3ccco3)sc2c1`, the max response was -0.487%. For `O=c1oc2cc(O)ccc2cc1-c1nc(-c2ccc(Cl)c(Cl)c2)cs1`, the Potency is 1.16 µM (active).

Regarding `COc1ccc(OC)c(S(=O)(=O)N/N=C\c2cn(CC(N)=O)c3ccccc23)c1`, the Potency was 15.8 µM (active).

For the compound `CCCCCCNc1ccc(/C=C/c2ccnc3ccccc23)cc1`, the Potency is 18.4 µM (active). Turning to `CC[n+]1c(/C=C/N(C)c2ccccc2)oc2ccc(F)cc21`, the Potency was 14 µM (active).

As to `Cn1c(=O)c2cc(NC(=O)Cc3cccc4ccccc34)ccc2n1-c1ccccc1`, the Potency is 11.2 µM (active). Consider `S=C(NCCSCc1ccc(Cl)cc1)Nc1ccccc1`, for which the max response is -13.3%. `FC(F)(Cl)c1nnc2ccc(Cl)nn12`: the Potency was 6.27 µM (active). On to `Cc1onc(-c2c(F)cccc2Cl)c1C(=O)O/N=C(\N)c1ccc([N+](=O)[O-])o1`, for which the max response was 19.3%. For the compound `CCS(=O)(=O)Nc1cccc(C2=NN(C(=O)c3ccco3)C(c3ccco3)C2)c1` (stereo unspecified), the Potency was 14 µM (active). In the case of `Cc1ccc(NC(=O)/C=C/c2ccc([N+](=O)[O-])s2)c(C)c1`, the Potency was 10.3 µM (active). Consider `O=[N+]([O-])c1ccc(-c2ccc(/C=N/Nc3nc(NCc4ccccc4)nc(N4CCOCC4)n3)o2)cc1`, for which the Potency was 10.3 µM (active).
